The panel holds about 83,000 compounds, 20% with a hit somewhere; the sample as a whole holds those more often.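 Cell lines were cultured in 96-well plates, exposed to a single compound concentration, and assessed for percent growth 48 hours later.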 Values without a mark were called inactive. Activity calls are given as the source filed them. Rule for the calls: active = growth percent below 10; inactive = the rest.

Assay in all cases: NCI-60 one-dose screen, 48 h (100 = growth as untreated, 0 = no growth, -100 = all killed)
Test [1] deals with SK-MEL-2 melanoma. Particulars: 10 µM unless noted.
Test [2] concerns EKVX NSCLC. Particulars: 10 µM unless noted.
Test [3] relates to SN12C renal. Particulars: 10 µM unless noted.
Test [4] relates to UO-31 renal. The note with it: 10 µM unless noted.
Test [5] has as its system ACHN renal. Particulars: 10 µM unless noted.
For test [6], the system named is A498 renal. The note with it: 10 µM unless noted.
In test [7] the test system is CCRF-CEM leukemia. The note with it: 10 µM unless noted.
Test [8] relates to MOLT-4 leukemia. Particulars: 10 µM unless noted.
Test [9] deals with SR leukemia. The note with it: 10 µM unless noted.
Test [10] relates to RPMI-8226 leukemia. The note with it: 10 µM unless noted.
Test [11] deals with OVCAR-8 ovarian. The note with it: 10 µM unless noted.
In test [12] the test system is OVCAR-5 ovarian. Particulars: 10 µM unless noted.
The test system of test [13] is OVCAR-4 ovarian. The note with it: 10 µM unless noted.
Test [14] deals with SK-OV-3 ovarian. Particulars: 10 µM unless noted.
The test system of test [15] is IGROV1 ovarian. Particulars: 10 µM unless noted.
Test [16] relates to OVCAR-3 ovarian. Particulars: 10 µM unless noted.
Test [17] deals with HS 578T breast. The note with it: 10 µM unless noted.
Test [18] concerns NCI/ADR-RES ovarian. The note with it: 10 µM unless noted.
Test [19] deals with CAKI-1 renal. Particulars: 10 µM.
For test [20], the system named is TK-10 renal. The note with it: 10 µM unless noted.

As to `Nc1ncnc2c1c(-c1ccc(Oc3ccccc3)cc1)nn2C[C@H]1SSC[C@@H]1O`, the growth in test [1] is -46.5% (active); in [2], 25.3%; in [3], 54.5%; in test [4] it was 17.4%; in test [5], 33.4%; in [6] it was 27.9%. In addition, the growth was -15.8% (active) in test [7]; -51.2% (active) in [8]; -49.4% (active) in test [9]; 46.2% in test [10]; 79.4% in [11]; 82.1% in [12]. In addition, the growth in test [13] is 47.2%; in test [14], 1.91% (active); in test [15], 22%; in test [16], -62.4% (active); in test [17], 68.3%; in test [18], 76.5%.

Turning to `CN(C)CCNc1nc2ccccc2c2c(=O)c3ccccc3sc12`, the growth in test [1] is -11% (active); in test [2] it was 30.7%; in test [3] it was 32.1%; in test [4] it was 12.6%; in test [5], 7.03% (active); in [6], -2.07% (active). The growth was 6.74% (active) in test [7]; -4.55% (active) in test [8]; -18.1% (active) in test [9]; -8.02% (active) in test [10]; 14.6% in test [11]; 46% in test [12]. For the same molecule, the growth was 38.4% in test [13]; 28.5% in test [15]; 31.2% in [16]; 30.3% in test [17]; 20.9% in test [18].

As to `Nc1ncc(-c2ccc3ncnc(Nc4cncc(Cl)c4)c3c2)cn1`, the growth in test [1] was 66.4%; in test [2] it was 33%; in test [3], 69.8%; in test [4] it was 41.9%; in test [5], 41.6%; in [6], 0.263% (active). The growth is 84.5% in test [7]; 77.8% in test [8]; 73.8% in [9]; 50.1% in [10]; 76.8% in test [11]; 52% in [12]. Also, the growth in test [13] is 66.8%; in test [14], 46.5%; in [15] it was 7.85% (active); in test [16], 59.9%; in test [17], 61.6%; in test [18], 82.2%.

Turning to `O=c1c2ccccc2sc2c(NCCN3CCOCC3)nc3ccccc3c12`, the growth was 102% in test [1]; 70.9% in test [2]; 59.4% in test [3]; 47.6% in test [4]; 43.5% in test [5]; 43.7% in test [6]. Also, the growth in [7] is 36.3%; in test [8], 37%; in test [9], 3.91% (active); in test [10] it was 40.3%; in test [11] it was 58.8%; in [12], 84.9%. Moreover, the growth in test [13] was 65.6%; in test [14] it was 50.8%; in test [15], 66.2%; in [16], 79.2%; in [17], 52.7%; in [18], 63.5%.

In the case of `c1ccc2c(c1)Oc1cccnc1-n1nccc1-2`, the growth in test [1] is 121%; in [2] it was 104%; in test [3] it was 101%; in [4], 101%; in test [5], 99.7%; in [6], 87.2%. The growth in test [7] is 104%; in test [8], 109%; in [9], 94.2%; in [10], 96.9%; in [11] it was 99.6%; in test [12], 107%. For the same molecule, the growth in test [13] is 110%; in [14], 104%; in test [15] it was 104%; in test [16], 108%; in test [17], 90.1%; in test [18], 100%.

Turning to `CCn1c(SC)nnc1-c1cc2c([nH]c3ccccc32)c(-c2cccc(O)c2)n1`, the growth in [1] was 15.6%; in test [2] it was 21.6%; in [3] it was 39.5%; in test [4] it was 24.1%; in test [5], 30.5%; in test [19], 25.3%. For the same molecule, the growth in test [6] is -2.24% (active); in test [7], 18.4%; in test [10] it was 30.1%; in test [11] it was 25.4%; in test [12], 48.8%; in test [13] it was 12.5%. Moreover, the growth in [14] was 27.5%; in test [15] it was 35%; in test [16] it was -7.34% (active); in test [17] it was 12.3%; in test [18], 8.9% (active).

In the case of `COc1ccc2c(c1)C(=O)/C(=C/c1ccc(OCC(=O)c3ccc(Cl)cc3)cc1)O2`, the growth is 87% in test [1]; 82% in [2]; 92.2% in test [3]; 132% in test [20]; 98.8% in [5]; -53.4% (active) in test [19]. The growth in test [6] is 148%; in test [7], 29%; in [8], 20%; in [10], 58.9%; in [11] it was 84.9%; in [12] it was 105%. The growth in [13] was 78.4%; in test [14], 98.8%; in test [16], 83.7%; in test [17], 115%.

On to `COc1ccc(C(=O)NC(=O)Nc2ccc3c(c2)NC(=O)/C3=C\c2[nH]c(C)c(CCC(=O)O)c2C)c(F)c1`, for which the growth is -0.585% (active) in test [1]; 73.1% in test [2]; 39.7% in test [3]; 55.6% in test [4]; 67% in test [5]; -0.45% (active) in test [6]. Besides, the growth in test [7] is 12.2%; in [8], 54.6%; in [9], 18.8%; in test [10], 13%; in test [11], 8.62% (active); in test [12], 64.4%. Also, the growth in test [13] was 77%; in test [14], 56.6%; in test [15], 43%; in test [16], 23.4%; in [17], -5.02% (active).

The values above are taken from PubChem BioAssay (NCI).
